We go through 8 molecules from PubChem BioAssay (EPA / NIEHS).

Test [1] is described as follows: ACEA_ER_80hr: ACEA Biosciences xCELLigence Real-Time Cell Analysis on Estrogen Receptor Agonism for Proliferation (AID 2282667; active = hit-call score of the fitted dose curve at least 0.9, where 1 is the maximum). Particulars: T47D proliferation, impedance (xCELLigence), 80 h. Summed up:
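Real-time impedance growth kinetics of human T-47D breast cells read 80 h after dosing, gain-of-signal fitted relative to DMSO. Compounds: 1:4 serial series, top final concentration 100 uM, n = 2.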

Test [2] in a line: ATG_CRE_CIS: Attagene CIS-FACTORIAL HepG2 Assay for human cAMP Responsive Element (CRE) binding protein 3 (AID 2282926). Particulars: HepG2 CRE cis-reporter, Attagene multiplexed mRNA; actives raise or lower the signal. Summed up: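 Multiplexed transcription-unit reporters transfected into HepG2; 24 h dosing; RT-PCR/capillary electrophoresis fluorescence read-out; bidirectional fit vs DMSO.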

The target of test [3] is CCAAT/enhancer-binding protein beta (Homo sapiens) (UniProt P17676). Nature of the test: ATG_C_EBP_CIS: Attagene CIS-FACTORIAL HepG2 Assay for human CCAAT/Enhancer Binding Protein (C/EBP) beta (AID 2282927). The note with it: HepG2 Attagene cis-factorial transcription factor reporter; actives raise or lower the signal. Summed up:
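Endogenous C/EBPb-driven reporter transcripts measured in transfected human HepG2 cells at 24 h via RT-PCR and capillary electrophoresis of labelled fragments. Activity fitted in both directions relative to DMSO baseline.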

Test [4] in a line: ATG_CMV_CIS: Attagene CIS-FACTORIAL HepG2 Assay for human CMV (Internal Marker) (AID 2282928).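 Also: endpoint acts as a background internal control marker rather than a target.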 The note with it: HepG2 CMV promoter reporter, transcription factor profiling; actives raise or lower the signal. Summed up: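 Cell system: HepG2, transiently transfected multiple reporter units under cis promoters. Exposure: 24 h. Detection: RT-PCR, FAM labeling, HpaI digestion, capillary electrophoresis. Analysis: bidirectional, DMSO baseline.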

The nature of test [5]: ATG_DR4_LXR_CIS: Attagene CIS-FACTORIAL HepG2 Assay for human Liver X Receptor (LXR), DR4 submotif (AID 2282929). Particulars: HepG2 Attagene DR4 cis-reporter, mRNA transcription; actives raise or lower the signal. Summed up:
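The endpoint is DR4-element-driven reporter transcripts after 24 h chemical exposure of transfected HepG2 cells. These were measured via RT-PCR and capillary electrophoresis, and gain or loss of signal was fitted relative to DMSO controls.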

Test [6] concerns the target Aryl hydrocarbon receptor (Homo sapiens) (UniProt P35869). Nature of the test: ATG_Ahr_CIS: Attagene CIS-FACTORIAL HepG2 Assay for human Aryl Hydrocarbon Receptor (Ahr) (AID 2282930). Particulars: HepG2 AhR cis-factorial reporter transcription; actives raise or lower the signal. In outline:
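Reporter mRNA levels, quantified by RT-PCR and fluorescent capillary electrophoresis, reflect endogenous AhR transcriptional activity in HepG2 cells carrying transfected cis-promoter reporter constructs. Readout at 24 h post-dose; gain or loss fitted against DMSO baseline.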

A short description of test [7]: ATG_AP_1_CIS: Attagene CIS-FACTORIAL HepG2 Assay for human Activator Protein 1 (AP-1) (AID 2282931). Particulars: HepG2 Attagene cis-factorial AP-1 reporter mRNA; actives raise or lower the signal. Summed up: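 Readout is reporter transcript level from endogenous transcription factor activity, quantified by RT-PCR with fluorescent primer extension and capillary electrophoresis. Transiently transfected HepG2 cells, 24 h exposure. Curves fitted both directions versus DMSO.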

Test [8] is described as follows: ATG_AP_2_CIS: Attagene CIS-FACTORIAL HepG2 Assay for human Activator Protein 2 (AP-2) (AID 2282932). Particulars: HepG2 AP-2 cis-reporter, Attagene transcription factor profiling; actives raise or lower the signal. In outline: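 Step one: transient transfection of HepG2 with reporter transcription units. Step two: 24 h chemical exposure. Step three: RNA extraction, RT-PCR, labelled fragment analysis by capillary electrophoresis; DMSO serves as baseline.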

Test [9] can be described thus: ATG_BRE_CIS: Attagene CIS-FACTORIAL HepG2 Assay for human Bone Morphogenetic Protein (BMP) Response Element (BRE) (AID 2282933). Particulars: HepG2 BMP response element reporter, Attagene transcription factor profiling; actives raise or lower the signal. Summed up:
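Endogenous transcription factor activity read in transiently transfected HepG2 cells after 24 h chemical exposure. Bidirectional curve fitting against DMSO; readout is reporter transcript level by RT-PCR with capillary electrophoresis of labelled products.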

The target in test [10] is Transcription factor E2F1 (Homo sapiens) (UniProt Q01094). As to the kind of experiment: ATG_E2F_CIS: Attagene CIS-FACTORIAL HepG2 Assay for human E2F Transcription Factor 1 (AID 2282935). Particulars: HepG2 Attagene cis-reporter, E2F reporter RNA transcripts; actives raise or lower the signal. In outline:
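Total RNA from 24 h-treated, reporter-transfected HepG2 cells undergoes DNase I treatment, oligo(dT) reverse transcription, PCR and 6-FAM primer extension before capillary electrophoresis.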

A short description of test [11]: ATG_M_61_CIS: Attagene CIS-FACTORIAL HepG2 Assay for M61 Transcription Factor (Internal Marker) (AID 2282937). Particulars: HepG2 Attagene CIS-FACTORIAL M61 internal marker reporter; actives raise or lower the signal. Summed up:
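Readout is reporter mRNA by RT-PCR, fluorescent primer extension and capillary electrophoresis, with gain or loss fitted relative to DMSO. Transfected HepG2 cells carrying endogenous-TF-driven cis reporters were exposed to chemicals for 24 hours.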

Test [12] can be described thus: ATG_EGR_CIS: Attagene CIS-FACTORIAL HepG2 Assay for human Early Growth Response 1 (EGR1) (AID 2282938). Particulars: HepG2 Attagene CIS-FACTORIAL EGR reporter mRNA; actives raise or lower the signal. In outline: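 After 24 h compound exposure, RNA from reporter-transfected HepG2 cells was reverse-transcribed, PCR-amplified, fluorescently labelled and resolved by capillary electrophoresis. EGR1 reporter transcript changes, up or down, were fitted against DMSO, reflecting endogenous transcription-factor activity.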

Test [13] can be described thus: ATG_M_19_CIS: Attagene CIS-FACTORIAL HepG2 Assay for M19 Transcription Factor (Internal Marker) (AID 2282939). The note with it: HepG2 Attagene CIS-FACTORIAL M19 internal marker reporter; actives raise or lower the signal. In outline: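 Internal marker readout, fitted in both directions against DMSO, from HepG2 cells carrying transfected cis-element reporter constructs; RT-PCR and capillary electrophoresis of reporter mRNA after 24 h exposure.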

The nature of test [14]: ATG_ERE_CIS: Attagene CIS-FACTORIAL HepG2 Assay for Estrogen Response Element (ERE) (AID 2282940). Particulars: HepG2 ERE cis-reporter, Attagene RNA transcript; actives raise or lower the signal. In outline: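 After 24 h compound treatment, RNA from transfected HepG2 cells was reverse-transcribed, reporter cDNA PCR-amplified, FAM-labelled, HpaI-cut and resolved by capillary electrophoresis. ERE-driven cis reporter transcripts reflect endogenous factors; gain or loss scored against DMSO.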

A short description of test [15]: ATG_Ets_CIS: Attagene CIS-FACTORIAL HepG2 Assay for human Erythroblast Transformation Specific (ETS) (AID 2282941). Particulars: HepG2 ETS cis-reporter transcription, actives raise or lower the signal. Summed up:
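After transient cis-reporter transfection, HepG2 cells receive test chemical for 24 h. Reporter mRNA levels, measured by RT-PCR and capillary electrophoresis fluorescence, are analysed bidirectionally relative to the DMSO baseline.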

Test [16] concerns the target Hepatocyte nuclear factor 3-beta (Homo sapiens) (UniProt Q9Y261). Nature of the test: ATG_FoxA2_CIS: Attagene CIS-FACTORIAL HepG2 Assay for human Forkhead box A2 (FOXA2) (AID 2282942). Particulars: HepG2 cis-reporter transcription factor activity, 24 h; actives raise or lower the signal. Summed up:
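Endogenous transcription factor activity is captured via cis-element-driven reporter transcripts in transfected HepG2. Total RNA taken at 24 h post-dosing; labelled RT-PCR products resolved by capillary electrophoresis. Gain or loss fitted versus DMSO.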

Test [17] is described as follows: ATG_FoxO_CIS: Attagene CIS-FACTORIAL HepG2 Assay for human Forkhead box O (FoxO) (AID 2282943). Particulars: HepG2 Attagene cis-reporter, FoxO element, mRNA; actives raise or lower the signal. Summed up: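 Endogenous transcription factor activity read from multiplexed cis-promoter reporter transcripts in transiently transfected HepG2, 24 h after dosing. Reporter RNA measured via RT-PCR plus capillary electrophoresis of FAM-labeled products; gain or loss relative to DMSO.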

Test [18] in a line: ATG_GATA_CIS: Attagene CIS-FACTORIAL HepG2 Assay for human GATA Binding Protein (AID 2282944). Particulars: HepG2 GATA cis-element reporter, Attagene multiplex mRNA; actives raise or lower the signal. Summed up:
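Reporter transcripts from a GATA cis-regulated unit, among multiplexed reporters in transfected HepG2 cells, were measured by RT-PCR with capillary electrophoresis after 24 h dosing. Induction or loss scored relative to DMSO.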

The nature of test [19]: ATG_E_Box_CIS: Attagene CIS-FACTORIAL HepG2 Assay for human Enhancer Box (E-box) (AID 2282936). The note with it: HepG2 E-box cis-reporter transcription, actives raise or lower the signal. Summed up:
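DMSO served as negative control and baseline for bidirectional fitting. Human hepatoma HepG2 cells, transiently transfected with cis-reporter constructs, were dosed 24 h; reporter mRNA read by RT-PCR and capillary electrophoresis.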

The target of test [20] is Retinoic acid receptor alpha (Homo sapiens) (UniProt P10276). As to the kind of experiment: ATG_DR5_RAR_CIS: Attagene CIS-FACTORIAL HepG2 Assay for human Retinoic Acid Receptor Alpha (RARE), DR5 submotif (AID 2282934). The note with it: HepG2 Attagene cis-factorial RARE DR5 reporter, mRNA; actives raise or lower the signal. In outline: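 Reporter transcripts from a DR5-regulated unit, measured via RT-PCR plus capillary electrophoresis, reflect endogenous RAR activity in transiently transfected human HepG2 liver cells. Exposure lasted 24 h; gain or loss of signal scored against DMSO.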

By AC50 is commonly meant the midpoint of the concentration-response curve, whichever way the signal moves.

Results filed as inconclusive are left out. The source made the active and inactive calls. The calls were made as follows, unless noted: active = hit-call score of the fitted dose curve at least 0.9, where 1 is the maximum; inactive = score below 0.9. Peptide text beside a SMILES is read from it.

Chain of Hepatocyte nuclear factor 3-beta (Homo sapiens) (Q9Y261 whole entry, looked up): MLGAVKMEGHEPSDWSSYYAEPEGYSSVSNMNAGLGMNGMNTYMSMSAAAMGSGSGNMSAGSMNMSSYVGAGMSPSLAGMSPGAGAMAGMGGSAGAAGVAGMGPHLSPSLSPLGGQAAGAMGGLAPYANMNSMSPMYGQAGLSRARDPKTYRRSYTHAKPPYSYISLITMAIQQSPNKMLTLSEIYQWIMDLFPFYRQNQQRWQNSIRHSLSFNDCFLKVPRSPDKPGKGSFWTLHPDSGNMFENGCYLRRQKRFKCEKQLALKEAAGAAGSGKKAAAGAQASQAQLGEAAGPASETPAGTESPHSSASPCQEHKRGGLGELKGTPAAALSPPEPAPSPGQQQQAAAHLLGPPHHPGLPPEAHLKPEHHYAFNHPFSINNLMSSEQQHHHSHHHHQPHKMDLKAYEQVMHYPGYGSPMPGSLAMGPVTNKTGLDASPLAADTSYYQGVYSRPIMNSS
Chain of CCAAT/enhancer-binding protein beta (Homo sapiens) (P17676 whole entry, looked up, the tested form may be a part): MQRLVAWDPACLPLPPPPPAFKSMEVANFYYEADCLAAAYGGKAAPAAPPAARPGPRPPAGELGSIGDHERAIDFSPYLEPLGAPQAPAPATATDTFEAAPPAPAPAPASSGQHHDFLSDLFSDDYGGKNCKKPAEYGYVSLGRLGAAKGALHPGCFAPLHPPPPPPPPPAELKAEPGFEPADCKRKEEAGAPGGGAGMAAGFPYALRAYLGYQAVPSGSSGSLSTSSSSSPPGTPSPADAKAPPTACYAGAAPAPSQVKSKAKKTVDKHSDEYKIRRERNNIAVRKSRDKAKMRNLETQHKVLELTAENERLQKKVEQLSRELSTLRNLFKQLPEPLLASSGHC
Chain of Aryl hydrocarbon receptor (Homo sapiens) (P35869 whole entry, looked up): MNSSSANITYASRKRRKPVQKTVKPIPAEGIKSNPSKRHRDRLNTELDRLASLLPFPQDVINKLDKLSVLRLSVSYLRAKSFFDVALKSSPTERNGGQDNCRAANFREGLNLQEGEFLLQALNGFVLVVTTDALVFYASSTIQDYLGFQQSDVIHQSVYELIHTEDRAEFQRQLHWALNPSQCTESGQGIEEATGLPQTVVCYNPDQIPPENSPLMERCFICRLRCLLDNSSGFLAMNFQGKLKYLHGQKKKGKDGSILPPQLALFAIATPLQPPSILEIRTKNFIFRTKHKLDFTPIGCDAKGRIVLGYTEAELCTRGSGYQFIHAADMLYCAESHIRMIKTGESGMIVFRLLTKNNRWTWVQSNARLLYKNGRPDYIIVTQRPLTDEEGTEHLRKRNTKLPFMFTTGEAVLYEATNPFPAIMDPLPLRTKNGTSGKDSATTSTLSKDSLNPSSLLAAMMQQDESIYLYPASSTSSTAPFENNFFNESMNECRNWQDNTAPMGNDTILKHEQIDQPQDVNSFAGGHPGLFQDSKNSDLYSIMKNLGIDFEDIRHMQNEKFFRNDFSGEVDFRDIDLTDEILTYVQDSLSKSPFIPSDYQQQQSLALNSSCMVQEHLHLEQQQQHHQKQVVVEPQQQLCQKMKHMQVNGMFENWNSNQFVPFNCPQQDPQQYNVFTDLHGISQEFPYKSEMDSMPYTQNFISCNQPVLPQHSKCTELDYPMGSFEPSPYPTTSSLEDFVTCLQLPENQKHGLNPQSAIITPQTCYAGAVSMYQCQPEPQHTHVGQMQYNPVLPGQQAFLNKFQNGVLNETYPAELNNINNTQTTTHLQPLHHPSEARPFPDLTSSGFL
Chain of Transcription factor E2F1 (Homo sapiens) (Q01094 whole entry, looked up): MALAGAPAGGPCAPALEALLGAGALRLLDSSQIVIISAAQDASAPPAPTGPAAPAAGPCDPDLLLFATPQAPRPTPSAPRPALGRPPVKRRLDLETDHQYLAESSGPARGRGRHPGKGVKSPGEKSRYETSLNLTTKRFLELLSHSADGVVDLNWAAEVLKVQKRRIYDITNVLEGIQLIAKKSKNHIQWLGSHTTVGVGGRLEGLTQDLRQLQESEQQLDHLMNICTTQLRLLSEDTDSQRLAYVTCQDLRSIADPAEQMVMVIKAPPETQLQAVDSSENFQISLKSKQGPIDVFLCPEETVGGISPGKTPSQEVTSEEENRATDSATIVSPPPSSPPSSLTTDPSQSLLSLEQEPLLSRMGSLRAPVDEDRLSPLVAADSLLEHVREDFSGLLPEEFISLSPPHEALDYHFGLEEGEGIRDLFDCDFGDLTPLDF
Chain of Retinoic acid receptor alpha (Homo sapiens) (P10276 whole entry, looked up): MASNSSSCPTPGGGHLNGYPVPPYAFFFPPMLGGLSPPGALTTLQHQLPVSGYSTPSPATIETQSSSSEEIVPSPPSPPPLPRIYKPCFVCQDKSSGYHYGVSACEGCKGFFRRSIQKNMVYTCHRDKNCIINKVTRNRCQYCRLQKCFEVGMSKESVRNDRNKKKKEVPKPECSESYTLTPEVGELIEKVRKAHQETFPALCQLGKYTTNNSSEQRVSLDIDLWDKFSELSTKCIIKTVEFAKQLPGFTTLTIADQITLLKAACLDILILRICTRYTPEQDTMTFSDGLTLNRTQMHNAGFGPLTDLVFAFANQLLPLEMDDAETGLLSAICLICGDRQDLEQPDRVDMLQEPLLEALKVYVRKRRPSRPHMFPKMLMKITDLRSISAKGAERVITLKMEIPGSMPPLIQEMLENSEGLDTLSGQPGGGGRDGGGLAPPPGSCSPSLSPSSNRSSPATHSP

As to `CCCCNS(=O)(=O)c1ccc(C)cc1`, the call in test [1], in [2], in test [3], in test [4], in [5] and in test [6] was inactive. The molecule was called inactive in [7], in test [8], in [9], in test [10], in test [11] and in test [12]. Moreover, the call in test [13], in test [14], in [15], in test [16], in test [17] and in test [18] was inactive.

Take `Cc1c(Cl)cccc1Cl`: the result in test [1], in [2], in test [3], in test [4], in test [5] and in test [6] was inactive. Also, the outcome in [7], in test [8], in [9], in test [10], in [19] and in [11] was inactive. The call in test [12], in [13], in test [15], in test [16], in test [17] and in [18] was inactive.

As for `CCOC(=O)/C=C\C(=O)OCC`, the outcome in [1], in [2], in test [3], in test [4], in test [5] and in [6] was inactive. Besides, the molecule was called inactive in test [8], in test [9], in test [10], in test [19], in test [11] and in test [13]. For the same molecule, the call in [14], in test [15], in test [16] and in [18] was inactive. In addition, the AC50 in [7] is 50.5 µM (active).

`Oc1c(Cl)cc(Cl)c(Cl)c1Cl`: the half-maximal activity concentration (AC50) in test [1] was 10.5 µM (active); in test [12], 100 µM (active). For the same molecule, the result in [2], in test [3], in test [4], in test [5], in [6] and in test [7] was inactive. The molecule was classed as inactive in test [8], in test [20], in [10], in test [19], in test [11] and in [13]. Besides, the call in test [16], in test [17] and in test [18] was inactive.

Consider `CC=C(C)C=CC=C(C)C`, for which the result in [1], in [2], in [3], in test [4], in [5] and in [6] was inactive. In addition, the call in test [7], in test [8], in test [20], in test [10], in test [19] and in test [11] was inactive. Besides, the outcome in test [12], in test [13], in [14], in test [15], in test [16] and in test [17] was inactive. Also, the outcome in test [18] was inactive.

On to `C=CCCCCCCCCOC(C)=O`, for which the outcome in [1], in test [2], in test [3], in test [4], in test [5] and in test [6] was inactive. For the same molecule, the molecule was classed as inactive in test [7], in [8], in test [9], in test [10], in test [19] and in test [11]. In addition, the molecule was called inactive in [12], in test [13], in test [14], in [15], in test [16] and in test [17]. Moreover, the molecule was classed as inactive in test [18].

Take `COC(=O)[C@H](Cc1ccccc1)NC(=O)[C@@H](N)CC(=O)O` (H-Asp-Phe-OMe): the molecule was classed as inactive in test [1], in [2], in test [3], in test [4], in [5] and in test [6]. Moreover, the result in [7], in test [8], in [9], in test [10], in test [19] and in test [11] was inactive. Moreover, the call in test [13], in test [15], in [16], in [17] and in [18] was inactive. The half-maximal activity concentration (AC50) in test [14] is 42.1 µM (active).

Consider `CCCC/C=C/C=C\C=O`, for which the call in test [1], in [2], in [3], in [6], in test [8] and in test [10] was inactive. Moreover, the outcome in test [19], in [11], in test [13], in test [14], in test [15] and in [16] was inactive. The result in [17] and in test [18] was inactive. Moreover, the AC50 is 159 µM (active) in [4], 135 µM (active) in [5], 149 µM (active) in test [7] and 100 µM (active) in test [12].
